Screening results (PubChem)
Hits are enriched below; roughly 12% of the tested compounds scored in any of these assays.
USP28 block: inhibitors of human USP28 deubiquitinase. Ubiquitin carboxyl-terminal hydrolase 28 (Homo sapiens), Q96RU2. purified USP28, Ub-rhodamine cleavage fluorescence, 30 min. inhibition, % at 25 µM. actives 3% (n = 47,000)
Target sequence (Q96RU2 whole entry, looked up): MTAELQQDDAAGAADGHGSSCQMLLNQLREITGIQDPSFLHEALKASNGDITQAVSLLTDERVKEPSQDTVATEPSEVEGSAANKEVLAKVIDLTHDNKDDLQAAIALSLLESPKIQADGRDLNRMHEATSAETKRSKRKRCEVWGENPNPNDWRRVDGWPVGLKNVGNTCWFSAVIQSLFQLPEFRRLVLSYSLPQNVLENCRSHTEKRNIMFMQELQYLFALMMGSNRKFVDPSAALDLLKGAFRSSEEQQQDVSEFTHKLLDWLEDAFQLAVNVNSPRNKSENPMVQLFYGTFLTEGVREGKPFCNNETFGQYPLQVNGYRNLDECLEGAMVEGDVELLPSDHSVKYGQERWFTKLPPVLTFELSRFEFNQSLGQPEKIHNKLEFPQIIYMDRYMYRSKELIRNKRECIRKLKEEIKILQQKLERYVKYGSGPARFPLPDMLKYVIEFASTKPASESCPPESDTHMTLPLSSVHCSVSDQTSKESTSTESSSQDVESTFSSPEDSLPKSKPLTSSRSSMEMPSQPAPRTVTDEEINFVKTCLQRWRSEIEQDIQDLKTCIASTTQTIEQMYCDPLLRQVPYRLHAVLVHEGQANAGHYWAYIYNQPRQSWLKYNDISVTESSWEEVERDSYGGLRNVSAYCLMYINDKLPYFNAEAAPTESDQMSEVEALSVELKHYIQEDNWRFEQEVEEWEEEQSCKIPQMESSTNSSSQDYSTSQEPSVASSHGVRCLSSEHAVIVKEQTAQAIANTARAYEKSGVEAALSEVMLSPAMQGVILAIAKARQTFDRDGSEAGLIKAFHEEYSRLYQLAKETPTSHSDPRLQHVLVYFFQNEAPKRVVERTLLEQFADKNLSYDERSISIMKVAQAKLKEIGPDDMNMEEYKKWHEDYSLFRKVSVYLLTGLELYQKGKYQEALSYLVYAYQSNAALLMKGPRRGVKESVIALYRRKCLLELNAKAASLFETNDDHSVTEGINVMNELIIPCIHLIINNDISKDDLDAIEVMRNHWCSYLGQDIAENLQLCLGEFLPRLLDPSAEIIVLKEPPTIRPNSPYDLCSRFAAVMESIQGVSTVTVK
OTUD3 block: inhibitors of human OTUD3 deubiquitinase. OTU domain-containing protein 3 (Homo sapiens), Q5T2D3. inhibition, % at 25 µM. actives 0.7% (n = 47,000). purified OTUD3, Ub-rhodamine fluorescence, 2 h
USP30 inh: inhibitors of human USP30 deubiquitinase; Ubiquitin carboxyl-terminal hydrolase 30 (Homo sapiens), Q70CQ3; actives 5.3% (n = 47,000); inhibition, % at 25 µM; purified USP30, Ub-rhodamine cleavage fluorescence; AID 1645860, 2021
USP17 inh: inhibitors of human USP17 deubiquitinase; Ubiquitin carboxyl-terminal hydrolase 17-like protein 5 (Homo sapiens), A8MUK1; purified USP17, Ub-rhodamine cleavage fluorescence, 3 h; inhibition, % at 50 µM; actives 6.5% (n = 47,000); AID 1645855, 2021
A number is an active result. No stated cut-off is given here; in the data, active means inhibition above about 30%; inactive means the rest.

What do the screens show for `O=S(=O)(Nc1ccc(N2CCCCC2)cc1)c1ccccc1F`?
USP28 block: inactive; OTUD3 block: inactive; USP30 inh: inactive; USP17 inh: 34

Results for Cc1ccc(-c2ccc(N3CCC(C(=O)N4CCC(N5CCCCC5)CC4)CC3)nn2)cc1 ?
USP28 block: inactive; OTUD3 block: inactive; USP30 inh: inactive; USP17 inh: inactive

What do the screens show for `O=C(Cc1ccccc1)Nc1oc2ccccc2c(=O)c1-c1ccc2c(c1)OCO2`?
USP28 block: inactive; OTUD3 block: inactive; USP30 inh: 32.0; USP17 inh: inactive

What do the screens show for `O=c1c2c(-c3ccc(Cl)cc3)csc2ncn1Cc1ccco1`?
USP28 block: inactive; OTUD3 block: inactive; USP30 inh: inactive; USP17 inh: inactive

Results for COc1ccc(NC(=O)C2CCN(C3=NS(=O)(=O)c4ccccc43)CC2)cc1 ?
USP28 block: inactive; OTUD3 block: inactive; USP30 inh: 41.2; USP17 inh: 42.9

Results for COCCCn1cnc2c(-c3ccccc3)cn(CC(=O)NCc3ccccc3)c2c1=O ?
USP28 block: inactive; OTUD3 block: inactive; USP30 inh: inactive; USP17 inh: inactive

How did Cc1cccc(CNS(=O)(=O)c2ccc(-c3cc(C(F)(F)F)on3)s2)c1 do in these assays?
USP28 block: inactive; OTUD3 block: inactive; USP30 inh: inactive; USP17 inh: 43

How did COc1ccc2[nH]c(=O)c(-c3noc(-c4cccnc4)n3)cc2c1 do in these assays?
USP28 block: inactive; OTUD3 block: inactive; USP30 inh: inactive; USP17 inh: inactive

How did COc1ccccc1OC(C)C(=O)Nc1ccc2nsnc2c1 (stereo not drawn) do in these assays?
USP28 block: inactive; OTUD3 block: inactive; USP30 inh: inactive; USP17 inh: 32

What do the screens show for `O=C(Cn1cnc2sc3c(c2c1=O)CCC3)N1CCc2ccccc21`?
USP28 block: inactive; OTUD3 block: inactive; USP30 inh: inactive; USP17 inh: inactive

How did O=C(CC1C(=O)N(C2CCCC2)c2nc3ccccc3n21)Nc1ccc(F)cc1 (stereo not drawn) do in these assays?
USP28 block: inactive; OTUD3 block: inactive; USP30 inh: inactive; USP17 inh: inactive

What do the screens show for `COc1ccc(NC(=O)COc2ccc(C#N)cc2)cc1OC`?
USP28 block: inactive; OTUD3 block: inactive; USP30 inh: inactive; USP17 inh: inactive

Results for Cc1ccc(C(=O)NCC(=O)Nc2nc3ccccc3[nH]2)cc1 ?
USP28 block: inactive; OTUD3 block: inactive; USP30 inh: inactive; USP17 inh: 42

How did CC(=O)Nc1ccc(S(=O)(=O)N2CCC(CC(=O)NCc3ccc(F)cc3)CC2)cc1 do in these assays?
USP28 block: inactive; OTUD3 block: inactive; USP30 inh: inactive; USP17 inh: inactive

How did CCOc1ccccc1NC(=O)COc1cc(OC)ccc1C(=O)c1ccccc1 do in these assays?
USP28 block: 56; OTUD3 block: inactive; USP30 inh: inactive; USP17 inh: inactive

How did CCc1cccc(N2C(=O)c3ccccc3C2C(=O)NCc2ccccc2OC)c1 (stereo not drawn) do in these assays?
USP28 block: inactive; OTUD3 block: inactive; USP30 inh: inactive; USP17 inh: inactive

Results for CCOc1ccc(-n2c(SCC(=O)N3CC(=O)Nc4ccccc43)nnc2-c2ccc(OC)cc2)cc1 ?
USP28 block: 35; OTUD3 block: inactive; USP30 inh: inactive; USP17 inh: 51

What do the screens show for `Cc1ccccc1N1C(=O)/C(=C\c2cccn2C)c2ccccc2C1=O`?
USP28 block: inactive; OTUD3 block: inactive; USP30 inh: inactive; USP17 inh: 61

How did COc1ccc(NC(=O)CSc2nc3c(c(=O)[nH]2)CCC3)cc1Cl do in these assays?
USP28 block: inactive; OTUD3 block: inactive; USP30 inh: inactive; USP17 inh: inactive

What do the screens show for `CCc1noc(-c2ccc(=O)n(CC(=O)Nc3ccccc3)c2)n1`?
USP28 block: inactive; OTUD3 block: inactive; USP30 inh: 38; USP17 inh: inactive

How did O=C(CSc1nnc(NC(=O)c2ccc([N+](=O)[O-])cc2)s1)Nc1ccc(Br)cc1 do in these assays?
USP28 block: inactive; OTUD3 block: inactive; USP30 inh: 32.5; USP17 inh: inactive

What do the screens show for `O=S(=O)(c1ccccc1Cl)N1CCN(CCOc2ccccc2)CC1`?
USP28 block: inactive; OTUD3 block: inactive; USP30 inh: inactive; USP17 inh: inactive

How did O=C(Nc1cc(S(=O)(=O)N2CCOCC2)ccc1Cl)c1cc2c(s1)CCCC2 do in these assays?
USP28 block: inactive; OTUD3 block: inactive; USP30 inh: inactive; USP17 inh: inactive

Results for O=C(Cn1cc(S(=O)(=O)Cc2cccc(F)c2)c2ccccc21)N1CCCC1 ?
USP28 block: inactive; OTUD3 block: inactive; USP30 inh: inactive; USP17 inh: inactive

Results for COc1ccc(-c2nc3n(n2)C(CC(=O)Nc2cccc4ccccc24)C(=O)N3)cc1 (stereo not drawn) ?
USP28 block: inactive; OTUD3 block: inactive; USP30 inh: 52; USP17 inh: inactive

How did COC(=O)c1ccc(N2CCN(C(=O)c3ccccc3)CC2)c(NC(=O)c2cc(OC)c(OC)c(OC)c2)c1 do in these assays?
USP28 block: inactive; OTUD3 block: inactive; USP30 inh: inactive; USP17 inh: inactive

What do the screens show for `COc1ccc(NC(=O)CSc2ccc(-c3cccnc3)nn2)cc1OC`?
USP28 block: inactive; OTUD3 block: inactive; USP30 inh: inactive; USP17 inh: inactive

What do the screens show for `COc1ccccc1-c1nc(-c2nnn(Cc3ccc(C)cc3)c2C)no1`?
USP28 block: 71.9; OTUD3 block: inactive; USP30 inh: 30.4; USP17 inh: inactive

How did CC(=O)Nc1cc(=O)[nH]c2nc(-c3ccc(C(C)(C)C)cc3)nn12 do in these assays?
OTUD3 block: inactive; USP17 inh: inactive

How did CC(CNC(=O)Cc1cccc(F)c1)N(C)c1ccccc1 (stereo not drawn) do in these assays?
USP28 block: inactive; OTUD3 block: inactive; USP30 inh: inactive; USP17 inh: inactive

What do the screens show for `CCc1nc2c(NC(=O)NCc3ccccc3)cccn2n1`?
USP28 block: inactive; OTUD3 block: inactive; USP30 inh: inactive; USP17 inh: inactive

What do the screens show for `Cc1cc(C)n(CC(=O)NCc2ccc(F)cc2F)c1-c1nc(C2CC2)no1`?
USP28 block: inactive; OTUD3 block: inactive; USP30 inh: 32.6; USP17 inh: 31.2

How did COc1cccc2sc(=NC(=O)c3ccc(Cl)s3)n(C)c12 do in these assays?
USP28 block: inactive; OTUD3 block: inactive; USP30 inh: inactive; USP17 inh: inactive

What do the screens show for `Cn1nc(-c2ccccc2)c(CO)c1Sc1ccccc1Cl`?
USP28 block: inactive; OTUD3 block: inactive; USP30 inh: inactive; USP17 inh: 49

Results for Cn1ccc2c(cc(C(=O)NCCC3=CCCCC3)n2C)c1=O ?
USP28 block: 55; OTUD3 block: inactive; USP30 inh: inactive; USP17 inh: inactive

How did COc1cc(NC(=O)Cn2c(=O)n(CC3CCC(C(=O)NC4CCCC4)CC3)c(=O)c3ccccc32)cc(OC)c1 (stereo not drawn) do in these assays?
USP28 block: inactive; OTUD3 block: 43; USP30 inh: 44; USP17 inh: 61
